PubChem BioAssay (NCATS)
Where “and” joins values, the source holds several entries; their conditions need not be identical. Equal entries are not always repeated. Inconclusive results are not listed. Calls of active or inactive are those of the source. Unless noted, calls follow the shape of the dose curve; as a rule, active = well fitted curve in the direction sought with a large enough effect; inconclusive = small, poorly fitted or top-dose-only effect, or another doubt; inactive = no such curve, though single readings can be large; an effect the other way counts as inactive or inconclusive.

Key:
[1] = Cell Viability - SK-N-SH (AID 435; calls by dose curve;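 also: potency is read from the fitted curve at half-maximal effect; compound exposure lasted 40 h at 37 °C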); conditions: SK-N-SH neuroblastoma cell viability qHTS
How it was run: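 CellTiter-Glo ATP luminescence, 20 min RT read; cells pre-plated 5 hr, compound 40 hr at 37 °C, 1500 cells/well, complete medium. Normalized DMSO = 0, 100 uM tamoxifen = 100% inhibition; Hill-fit AC50.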

[2] = Cell Viability - HUV-EC-C (AID 542); conditions: HUV-EC-C endothelial cell viability, qHTS; series mostly up to 92.2 µM; also: nearly all actives have a fitted effect of over 35% in size; also: potency is read from the fitted curve at half-maximal effect
How it was run: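 Cells were seeded at 1000 per well and incubated 5 hr at 37 °C before compound addition. After 40 hr at 37 °C, CellTiter-Glo reagent was added for 20 min and luminescence read. AC50 values came from Hill-equation modelling.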

[3] = Cell Viability - H-4-II-E (AID 543); conditions: H-4-II-E rat hepatoma viability; series mostly up to 92.2 µM; also: nearly all actives have a fitted effect of over 35% in size; also: potency is read from the fitted curve at half-maximal effect
How it was run: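 Cells seeded at 1500 per well and rested 5 hr; compounds added; 40 hr incubation at 37 °C; CellTiter-Glo added, 20 min at room temperature; luminescence read. Hill-equation fits gave AC50.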

[4] = Cell Viability - SH-SY5Y (AID 544); conditions: SH-SY5Y neuroblastoma cell viability; viability change, negative = cytotoxic: at 92.2 µM (top of the series); also: nearly all actives have a fitted effect of over 55% in size; also: potency is read from the fitted curve at half-maximal effect;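 as to viability change, negative = cytotoxic: 0% = DMSO alone and -100% = 100 µM tamoxifen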
How it was run: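 Cells were plated at 1500 per well and allowed 5 hr at 37 °C. Compounds were added across a concentration range and incubated 40 hr at 37 °C. CellTiter-Glo was added for 20 min at room temperature before luminescence reading.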

[5] = Cellular Toxicity (caspase-3) Renal Proximal Tubule (AID 667); conditions: renal proximal tubule cells; series mostly up to 91.7 µM;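 also: cells exposed to compound for 16 hours at 37 °C before detection; 0% = DMSO basal and 100% = 10 µM staurosporine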
How it was run: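 Luminescent caspase 3/7 signal from peptide-aminoluciferin cleavage measures apoptosis in freshly isolated rat kidney proximal tubule cells after 16 h compound exposure. Concentration-response data are normalized to DMSO and 10 uM staurosporine, and AC50 values come from Hill equation fits.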

[6] = biological target: Cytochrome P450 3A4 (Homo sapiens) (UniProt P08684); assay: qHTS Assay for Inhibitors and Substrates of Cytochrome P450 3A4 (AID 884); conditions: recombinant CYP3A4, Luciferin-PPXE luminescence; series mostly up to 57.1 µM; also: nearly all actives have a fitted effect of over 50% in size; also: potency is read from the fitted curve at half-maximal effect
How it was run: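 Luminescent readout of luciferin produced by CYP3A4 (20 nM) dealkylation of Luciferin-PPXE, 25 uM (its KM). NADPH-driven reaction ran 60 min at RT after 10 min compound preincubation; data scaled to 57 uM ketoconazole as 100% inhibition.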

[7] = Cell Viability - LYMP2-004 (AID 966); conditions: LYMP2-004 lymphoblastoid cell viability, qHTS; series mostly up to 92.2 µM;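 also: plate controls were DMSO only for no effect and tetraoctylammonium bromide control for full effect; nearly all actives have a fitted effect of over 65% in size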
How it was run: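 qHTS cytotoxicity: human lymphoblastoid line, 24 hr compound treatment, 37 C, complete medium. Viability read as cellular ATP via luciferase luminescence; tetraoctylammonium bromide served as positive control.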

[8] = Cell Viability - LYMP2-005 (AID 967); conditions: LYMP2-005 lymphoblastoid cell viability; series mostly up to 92.2 µM;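 also: plate controls were DMSO only for no effect and 92 µM tetraoctylammonium bromide control for full effect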
How it was run: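 Steps: seed 2500 LYMP2-005 cells/well, incubate 5 h at 37 C, add compound, incubate 24 h at 37 C, add CellTiter-Glo, wait 30 min at RT, read luminescence. Concentration-response data fitted to Hill equation for AC50.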

[9] = Cell Viability - LYMP2-012 (AID 982); conditions: LYMP2-012 lymphoblastoid cell viability qHTS; series mostly up to 92.2 µM;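 also: cellular ATP by luciferase luminescence where a drop means cytotoxicity; cells exposed to compound for one day before reading; nearly all actives have a fitted effect of over 55% in size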; also: potency is read from the fitted curve at half-maximal effect
[10] = Cell Viability - LYMP2-018 (AID 985); conditions: LYMP2-018 lymphoblastoid cells, viability (qHTS); series mostly up to 92.2 µM;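 also: compound exposure lasted 24 hr at 37 °C; nearly all actives have a fitted effect of over 50% in size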; also: potency is read from the fitted curve at half-maximal effect
How it was run: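 Seed 2500 lymphoblastoid cells per well, incubate 5 hr at 37 C, add compound and incubate 24 hr at 37 C, add CellTiter-Glo, wait 30 min at room temperature, then read luminescence.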

[11] = Cell Viability - LYMP1-002 - Assay at 40 hr (AID 994); conditions: LYMP1-002 lymphoblastoid cell viability; series mostly up to 92.2 µM; also: nearly all actives have a fitted effect of over 60% in size; also: potency is read from the fitted curve at half-maximal effect;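 as to viability change, negative = cytotoxic: 0% = DMSO only and full inhibition = 92 µM tetraoctylammonium bromide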
How it was run: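 Cells are plated at 2500 per well and rested 5 hr at 37 C. Compounds are added and incubated 40 hr at 37 C. CellTiter-Glo reagent is added for 30 min at room temperature before luminescence is read.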

[12] = qHTS assay for small molecule agonists of retinoid X receptor alpha signaling (AID 588544; calls by dose curve;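 as to activation: 0% = DMSO basal wells and 100% = reference agonist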); conditions: HEK293T RXRa-UAS-bla, beta-lactamase reporter, 18 h; 530 nm emission
[13] = biological target: Retinoic acid receptor RXR-alpha (Homo sapiens) (UniProt P19793); assay: as above; conditions: HEK293T RXRa-UAS-bla, beta-lactamase reporter, 18 h; series mostly up to 76.7 µM
[14] = qHTS assay for small molecule antagonists of retinoid X receptor alpha signaling (AID 588546; active = well fitted inhibition curve with a large enough effect in the signal ratio, with a control signal flat, not every such curve was filed as active; the % refers to the signal ratio;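 also: cells stimulated with 9-cis-retinoic acid as agonist; % is scaled to controls: 0 for no effect and ±100 for the full control effect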); conditions: HEK293T RXRa-UAS-bla, beta-lactamase ratio, antagonist mode; measured here: W530 green channel, cytotoxicity proxy
How it was run: (§1)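 Beta-lactamase reporter inhibition, read as CCF4 fluorescence ratio (ex 405, em 460/530 nm) after 2 h at RT. HEK293T UAS-bla cells, 2500/well, were stimulated with 9-cis-RA at 500 or 100 nM final alongside test compound for 18 h at 37 C.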

[15] = biological target: Retinoic acid receptor RXR-alpha (Homo sapiens) (UniProt P19793); assay: as above; conditions: HEK293T RXRa-UAS-bla, beta-lactamase ratio, antagonist mode
How it was run: as §1

[16] = biological target: Tumor necrosis factor (Homo sapiens) (UniProt P01375); assay: qHTS assay to identify small molecules that stimulate Tumor Necrosis Factor-alpha (TNF-alpha) secretion (AID 651757; active = well fitted curve in the direction sought with a large enough effect in the signal ratio; the % refers to the signal ratio; also: 0% is about no effect); conditions: Human cells, HTRF 665/615 ratio; series mostly up to 92.2 µM
How it was run: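 Human monocytic THP-1 cells are plated, treated with compound and held at 37 C for 17 hrs. Labeled anti-TNF-alpha antibody mixture is then added; after 3 hr at room temperature, TR-FRET signal reports secreted TNF-alpha.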

[17] = qHTS assay for environmental chemicals that activate the Aryl hydrocarbon Receptor (AhR) signaling pathway (AID 651777); conditions: 1A2-DRE human hepatoma cells, luciferase, 24 h; activation: stronger effect = higher value; also: nearly all actives have a fitted effect of over 15% in size; also: potency is read from the fitted curve at half-maximal effect; as to activation: % of control where 0% means no effect
How it was run: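 Stable CYP1A2 promoter/DRE-luciferase human hepatoma line treated 24 hr; One-Glo luminescence, 30 min RT.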

[18] = qHTS assay for small molecule agonists of the antioxidant response element (ARE) signaling pathway measured by Nrf2-dependant transcriptional activity (AID 720636; active = well fitted curve in the direction sought with a large enough effect in the repeat runs; an effect the other way counts as inactive or inconclusive;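 also: HepG2 cells with an ARE-driven luciferase reporter; % of control where 0% means no effect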); conditions: ARE-luc HepG2, Nrf2 luciferase reporter, 16 h; series mostly up to 92.4 µM
How it was run: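 Reporter gene assay, HepG2 ARE-luc: 16 hr compound, 37 C, 5% CO2; read-out luciferase luminescence.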

[19] = Cell Viability - Hek293 (AID 427;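 active = compounds whose dose-response curve shows a full or clear partial loss of cell viability, called from curve shape rather than a numeric limit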;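 also: potency is read from the fitted curve at half-maximal effect; cells exposed to compound for 40 hours at 37 °C before reading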); conditions: qHTS
How it was run: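 HEK293 cells in complete medium were exposed to compound for 40 hr at 37 °C, then cellular ATP was read by CellTiter-Glo luminescence. Data were normalized to DMSO (basal) and 100 uM tamoxifen (100% inhibition), and AC50 came from Hill fits.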

[20] = MultiTox-Fluor Cytotoxicity Assay - LYMP1-002 - Dead Cells (AID 960); conditions: LYMP1-002 lymphoblastoid cells, dead-cell protease fluorescence; series mostly up to 46.1 µM; also: nearly all actives have a fitted effect of over 60% in size; also: potency is read from the fitted curve at half-maximal effect
How it was run: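 Cells were plated, rested 5 hr, then treated with compound dilution series for 16 hr at 37 C. After adding substrate reagent and 60 min at room temperature, dead-cell protease fluorescence gave concentration-response curves fitted by the Hill equation.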

Sequence of Retinoic acid receptor RXR-alpha (Homo sapiens) (P19793 whole entry, looked up): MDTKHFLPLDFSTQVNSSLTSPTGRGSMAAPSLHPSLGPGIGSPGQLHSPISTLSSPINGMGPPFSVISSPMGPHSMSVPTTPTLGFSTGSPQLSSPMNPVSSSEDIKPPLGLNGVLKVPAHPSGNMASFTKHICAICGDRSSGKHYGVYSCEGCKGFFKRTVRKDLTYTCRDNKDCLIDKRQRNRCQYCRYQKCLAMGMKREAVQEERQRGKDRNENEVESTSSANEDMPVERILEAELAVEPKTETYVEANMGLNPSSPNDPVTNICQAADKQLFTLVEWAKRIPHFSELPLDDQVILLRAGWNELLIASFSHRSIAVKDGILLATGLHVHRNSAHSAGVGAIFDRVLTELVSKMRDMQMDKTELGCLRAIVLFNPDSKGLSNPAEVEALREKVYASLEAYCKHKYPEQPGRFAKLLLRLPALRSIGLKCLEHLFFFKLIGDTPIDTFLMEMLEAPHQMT
Sequence of Cytochrome P450 3A4 (Homo sapiens) (P08684 whole entry, looked up): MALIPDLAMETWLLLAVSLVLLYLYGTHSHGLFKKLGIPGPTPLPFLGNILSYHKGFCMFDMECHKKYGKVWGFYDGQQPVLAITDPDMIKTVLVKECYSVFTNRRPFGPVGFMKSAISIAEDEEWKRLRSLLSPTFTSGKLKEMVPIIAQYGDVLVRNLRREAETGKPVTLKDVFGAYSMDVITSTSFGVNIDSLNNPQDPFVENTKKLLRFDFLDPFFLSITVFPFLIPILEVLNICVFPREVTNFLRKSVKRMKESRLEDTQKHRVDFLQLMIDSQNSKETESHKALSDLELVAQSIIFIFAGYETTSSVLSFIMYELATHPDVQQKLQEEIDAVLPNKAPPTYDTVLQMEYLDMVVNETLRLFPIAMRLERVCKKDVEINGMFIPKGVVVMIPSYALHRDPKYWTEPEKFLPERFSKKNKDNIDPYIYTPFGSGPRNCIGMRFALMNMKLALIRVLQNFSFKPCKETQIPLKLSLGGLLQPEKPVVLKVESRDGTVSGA
Sequence of Tumor necrosis factor (Homo sapiens) (P01375 whole entry, looked up): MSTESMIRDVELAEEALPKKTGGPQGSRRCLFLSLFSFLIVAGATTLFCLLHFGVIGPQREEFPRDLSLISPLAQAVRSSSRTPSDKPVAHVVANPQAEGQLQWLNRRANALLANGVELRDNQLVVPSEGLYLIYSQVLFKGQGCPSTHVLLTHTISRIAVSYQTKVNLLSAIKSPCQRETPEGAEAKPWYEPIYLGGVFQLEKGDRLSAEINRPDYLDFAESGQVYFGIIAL

O=[N+]([O-])c1c(Cl)c(Cl)c(Cl)c(Cl)c1Cl
inactive: Potency [1] > 92 µM | Potency [2] | Potency [3] | Potency [4] | outcome [5] | Potency [6] | Potency [7] | Potency [8] | Potency [9] | Potency [10] | Potency [11] | outcome [13] | max response [15] -5.68% | outcome [16] | activation [17] -0.0122% and 2.68% | Potency [18]
-1.28%: max response [14]
-0.246% and 22.3%: max response [12]

CCCCC(CC)COC(=O)c1ccc(C(=O)OCC(CC)CCCC)c(C(=O)OCC(CC)CCCC)c1 (stereo unspecified)
-8.52%: max response [12]
inactive: Potency [19] > 92 µM | Potency [1] > 92 µM | Potency [2] | Potency [3] | Potency [4] | outcome [5] | Potency [6] | Potency [20] | Potency [7] | Potency [8] | Potency [9] | Potency [10] | Potency [11] | outcome [13] | max response [15] 5.41% | outcome [16] | activation [17] -0.0808% | Potency [18]
-7.98%: max response [14]

Nc1ccc([N+](=O)[O-])cc1N
7.14% and -1.85%: max response [14]
inactive: Potency [19] > 92 µM | Potency [1] > 92 µM | Potency [2] | Potency [3] | outcome [5] | Potency [6] | Potency [20] | Potency [7] | Potency [8] | Potency [9] | Potency [10] | Potency [11] | outcome [13] | max response [15] -24.9% and -14.3% | activation [17] 1.47% and 1.07%
-12.1%: max response [12]

CCN(N=O)C(N)=O
inactive: Potency [19] > 92 µM | Potency [1] > 92 µM | Potency [2] | Potency [3] | Potency [4] | Potency [6] | Potency [20] | Potency [7] | Potency [8] | Potency [9] | Potency [10] | Potency [11] | outcome [13] | max response [15] -5.46% | outcome [16] | activation [17] 0.0477% | Potency [18]
-12%: max response [12]
-10.6%: max response [14]

C=CCCC#N
-6.48%: max response [14]
inactive: Potency [19] > 92 µM | Potency [1] > 92 µM | Potency [2] | Potency [3] | Potency [4] | Potency [6] | Potency [20] | Potency [7] | Potency [9] | Potency [10] | Potency [11] | outcome [13] | max response [15] 17.4% | outcome [16] | Potency [18]
-8.63%: max response [12]

O=C(O)C(Br)Br
-1.6%: max response [14]
inactive: Potency [19] > 92 µM | Potency [2] | Potency [3] | outcome [5] | Potency [6] | Potency [20] | Potency [7] | Potency [9] | Potency [10] | Potency [11] | outcome [13] | max response [15] 6.61% | outcome [16]
-1.1%: max response [12]

Nc1cc(Cl)cc(C(=O)O)c1Cl
inactive: Potency [19] > 92 µM | Potency [1] > 92 µM | Potency [2] | Potency [3] | Potency [4] | outcome [5] | Potency [20] | Potency [7] | Potency [8] | Potency [9] | Potency [10] | Potency [11] | outcome [13] | max response [15] 5.23% and 3.9% | outcome [16] | activation [17] 7.92% and 6.33% | Potency [18]
0.823% and -3.03%: max response [14]
-12.3% and -7.66%: max response [12]

C(CCOCC1CO1)COCC1CO1 (stereo unspecified)
active: Potency [4] 31.6 µM | Potency [11] 39.8 µM
5.96%: max response [14]
-1.76%: max response [12]
inactive: Potency [19] > 92 µM | Potency [1] 27.7 µM | Potency [2] | Potency [3] | outcome [5] | Potency [6] | Potency [20] | Potency [8] | Potency [9] | outcome [13] | max response [15] 15.6% | outcome [16] | activation [17] 0.374% | Potency [18]

CN(C)c1ccc(N)cc1
-13%: max response [14]
inactive: Potency [20] | outcome [13] | max response [15] -17.1%
active: Potency [1] 41.7 µM | Potency [2] 31.6 µM | Potency [3] 50.1 µM | viability change, negative = cytotoxic [4] -91.2% | Potency [9] 50.1 µM | Potency [10] 63.1 µM | Potency [17] 44.7 µM
-18.3%: max response [12]

CN(C)c1ccc(N(C)C)cc1
-11.6%: max response [12]
inactive: Potency [19] > 92 µM | Potency [1] > 92 µM | Potency [2] | outcome [5] | Potency [6] | Potency [20] | Potency [11] | outcome [13] | max response [15] 17.1% | activation [17] 12.9%
-9.82%: max response [14]
active: viability change, negative = cytotoxic [4] -98.2%

O=[N+]([O-])c1ccccc1CCl
9.99%: max response [14]
-8.73%: max response [12]
inactive: Potency [19] > 92 µM | Potency [1] > 92 µM | Potency [2] | Potency [4] | outcome [5] | Potency [6] | Potency [20] | Potency [7] | Potency [8] | Potency [9] | Potency [11] | outcome [13] | max response [15] -4.02% | outcome [16] | activation [17] -0.0678% | Potency [18]

Cc1cc(C)cc(OP(=O)(Oc2cc(C)cc(C)c2)Oc2cc(C)cc(C)c2)c1
active: Potency [6] 2.51 µM | Potency [20] 31.6 µM
17.8%: max response [14]
inactive: Potency [19] > 92 µM | Potency [1] > 92 µM | Potency [2] | Potency [3] | Potency [4] | outcome [5] | Potency [7] | Potency [8] | Potency [9] | Potency [10] | Potency [11] | outcome [13] | max response [15] 28.5% | outcome [16] | activation [17] 12.8% | Potency [18]
-11.1%: max response [12]
